Assay results taken from PubChem BioAssay.
Values joined by “and” are separate entries in the source; they are usually repeats but may differ in a detail not shown here. Identical values can stand only once. Active and inactive are the calls of the source. Unless noted, the rule behind the calls is not given here.

Columns and labels:
[1] = compound effects on lung adenocarcinoma cell viability – A549, calcein-AM fluorescence, 48 h, basal, profiling panel (AID 1162); details: higher = more signal; note: test concentration not given here
[2] = compound effects on differentiated 3T3-L1 adipocyte viability – cell-based, 3T3-L1 adipocytes, calcein-AM fluorescence, 48 h, basal, profiling panel (AID 1163); details: 3T3-L1 adipocytes viability, higher = more signal; note: test concentration not given here
[3] = compound effects on hepatocellular carcinoma cell viability – HepG2, calcein-AM fluorescence, 48 h, basal, profiling panel (AID 1164); details: higher = more signal; note: test concentration not given here
[4] = compound effects on multiple myeloma cell viability – MM1S, calcein-AM fluorescence, 48 h, basal, profiling panel (AID 1165); details: higher = more signal;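 note: viability of MM1S multiple myeloma cells under basal unstimulated conditions; test concentration not given here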
[5] = calcein-AM signal in unstimulated myeloma cells – cell-based, calcein-AM fluorescence, 48 h, PK04 Diversity Set, profiling panel (AID 1166); details: RPMI8226 myeloma viability, higher = more signal;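 note: cells grown under basal conditions without added stimulus; test concentration not given here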
[6] = JC-1 mitochondrial signal, unstimulated HepG2 cells – cell-based, JC-1 fluorescence, 24 h, 100 nL compound, profiling panel (AID 1167); details: HepG2 mitochondrial potential, higher = more signal; note: test concentration not given here
[7] = JC-1 mitochondrial signal, unstimulated adipocytes – cell-based, JC-1 fluorescence, 3T3-L1 adipocytes, 24 h, 100 nL compound, profiling panel (AID 1168); details: JC-1 mitochondrial fluorescence, higher = more signal, called active from +8 up or from −8 down; note: test concentration not given here
[8] = JC-1 mitochondrial signal, unstimulated myeloma cells – cell-based, JC-1 fluorescence, RPMI8226, 24 h, 100 nL compound, profiling panel (AID 1169); details: JC-1 mitochondrial potential fluorescence, higher = more signal; note: test concentration not given here
[9] = JC-1 mitochondrial signal, unstimulated MM1S myeloma – cell-based, JC-1 fluorescence, 24 h, 100 nL compound, profiling panel (AID 1170); details: MM1S mitochondrial potential, higher = more signal; note: test concentration not given here
[10] = resazurin metabolic signal in A549 cells – cell-based, resazurin fluorescence, 24 h, PK04 Diversity Set, profiling panel (AID 1171); details: A549 viability, higher = more signal, called active from +8 up or from −8 down; note: test concentration not given here
[11] = resazurin metabolic signal in HepG2 cells – cell-based, resazurin fluorescence, 24 h, PK04 Diversity Set, profiling panel (AID 1172); details: HepG2 viability, higher = more signal; note: test concentration not given here
[12] = budding yeast growth changes without added modifier – OD600, strain BY4716, 24 h, basal condition, primary screen (AID 1173); details: S. cerevisiae BY4716 growth, OD600, 24 h; higher = more signal, called active from +8 up or from −8 down
[13] = viability profiling in MM1S myeloma cells – cell-based, resazurin fluorescence, basal, 24 h, PK04 Diversity Set, profiling panel (AID 1174); details: higher = more signal, called active from +8 up or from −8 down; note: test concentration not given here
[14] = target: Dihydroorotate dehydrogenase (quinone), mitochondrial (Plasmodium falciparum (isolate 3D7)) (UniProt Q08210); test: inhibition of P. falciparum DHODH – biochemical, C-terminal His tag, absorbance 600 nm, primary screen (AID 1175); details: PfDHODH enzyme, DCIP absorbance 600 nm; higher = more signal, called active from +8 up or from −8 down;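 note: recombinant parasite enzyme with a five histidine tag at its C terminus; test concentration not given here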
Sequence of Dihydroorotate dehydrogenase (quinone), mitochondrial (Plasmodium falciparum (isolate 3D7)) (Q08210 whole entry, looked up): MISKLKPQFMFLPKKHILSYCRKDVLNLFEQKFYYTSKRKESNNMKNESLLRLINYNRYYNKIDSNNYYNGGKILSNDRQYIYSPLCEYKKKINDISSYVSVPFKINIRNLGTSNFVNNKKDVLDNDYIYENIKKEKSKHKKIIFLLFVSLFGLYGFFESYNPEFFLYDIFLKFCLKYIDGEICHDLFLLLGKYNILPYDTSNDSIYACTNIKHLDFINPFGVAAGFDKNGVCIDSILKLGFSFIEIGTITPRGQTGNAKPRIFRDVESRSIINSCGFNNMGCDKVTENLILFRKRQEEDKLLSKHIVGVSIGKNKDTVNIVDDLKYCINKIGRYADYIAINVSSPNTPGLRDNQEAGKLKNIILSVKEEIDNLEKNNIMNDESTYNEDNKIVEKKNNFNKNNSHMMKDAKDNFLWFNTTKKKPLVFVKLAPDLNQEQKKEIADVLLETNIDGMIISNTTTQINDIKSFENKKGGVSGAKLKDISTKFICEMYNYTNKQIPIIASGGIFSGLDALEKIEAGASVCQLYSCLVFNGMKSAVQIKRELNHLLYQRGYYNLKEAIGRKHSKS

[15] = inhibition of PAO1 biofilm formation – strain PAO1, LB-PBS medium, absorbance 600 nm, primary screen (AID 1176); note: test concentration not given here; details: P. aeruginosa PAO1 growth/biofilm, A600, 12 h; higher = more signal
[16] = growth modulation of vineyard yeast isolate – strain RM11-1a, OD600, basal, 24 h, primary screen (AID 1177);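 note: cultures grown under basal conditions with no added stressor; test concentration not given here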; details: S. cerevisiae RM11-1a growth, OD600, 24 h; higher = more signal, called active from +8 up or from −8 down
[17] = growth of efflux-deficient E. coli DRC39 – strain DRC39, OD650, 24 h, E. coli filamentation inducers, primary screen (AID 1178);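 note: growth measured as culture turbidity by optical density at 650 nm; test concentration not given here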; details: E. coli DRC39 acrAB, higher = more signal, called active from +8 up or from −8 down
[18] = growth of efflux-deficient E. coli DRC39 – strain DRC39, OD650, 48 h, E. coli filamentation inducers, primary screen (AID 1179);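 note: screen aims at cell division blockers that make cells filament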; details: E. coli DRC39 delta-acrAB growth, higher = more signal, called active from +8 up or from −8 down
[19] = viability profiling in RPMI8226 myeloma cells – cell-based, resazurin fluorescence, basal, 24 h, PK04 Diversity Set, profiling panel (AID 1180); details: higher = more signal;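 note: RPMI8826 multiple myeloma cell line at 5000 cells per well; test concentration not given here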
[20] = target: E3 ubiquitin-protein ligase XIAP (Homo sapiens) (UniProt P98170); test: small molecules binding XIAP protein – biophysical, small-molecule microarray, fluorescence 635 nm, primary screen (AID 1181); details: higher = more signal;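 note: score merges 667 nm emission and signal to noise over triplicate slides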
Sequence of E3 ubiquitin-protein ligase XIAP (Homo sapiens) (P98170 whole entry, looked up): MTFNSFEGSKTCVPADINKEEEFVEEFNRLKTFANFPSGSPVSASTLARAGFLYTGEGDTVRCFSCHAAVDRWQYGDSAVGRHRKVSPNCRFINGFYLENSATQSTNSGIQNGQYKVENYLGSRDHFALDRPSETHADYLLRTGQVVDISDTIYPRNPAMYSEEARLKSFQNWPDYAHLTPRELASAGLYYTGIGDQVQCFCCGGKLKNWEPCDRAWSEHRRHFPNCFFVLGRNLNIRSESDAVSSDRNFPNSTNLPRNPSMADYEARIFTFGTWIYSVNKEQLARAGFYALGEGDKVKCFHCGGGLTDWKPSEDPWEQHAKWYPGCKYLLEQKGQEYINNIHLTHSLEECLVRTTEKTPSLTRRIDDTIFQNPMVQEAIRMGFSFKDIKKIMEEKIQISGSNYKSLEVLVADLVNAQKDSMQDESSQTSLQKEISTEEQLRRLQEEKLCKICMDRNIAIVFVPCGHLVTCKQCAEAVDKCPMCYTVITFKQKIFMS

SMILES | z-score [1] | z-score [2] | z-score [3] | z-score [4] | z-score [5] | z-score [6] | z-score [7] | z-score [8] | z-score [9] | z-score [10] | z-score [11] | z-score [12] | z-score [13] | composite z-score [14] | z-score [15] | z-score [16] | z-score [17] | z-score [18] | z-score [19] | composite z-score [20]
C=CCN(CCCC)C(=O)C(c1cccs1)N(C(=O)/C=C\C(=O)O)c1c(Cl)cccc1CO (stereo not given) | -0.163 and -0.667 | 0.441 and 0.526 | -0.934 and -0.809 | 1.43 and 1.51 | -0.097 and -0.435 | -0.25 and -0.417 | -0.96 (inactive) and 0.0799 (inactive) | 0.819 and 1.04 | -0.153 and -0.712 | -0.352 (inactive) and 0.397 (inactive) | 0.766 and 0.197 | 0.405 (inactive) and -0.407 (inactive) | -1.21 (inactive) and -0.193 (inactive) | 0.005 (inactive) and 0.0035 (inactive) | 0.991 (inactive) and 0.922 (inactive) | 0.201 (inactive) and 0.0171 (inactive) | 0.591 (inactive) and 0.408 (inactive) | 0.339 (inactive) and 0.354 (inactive) | -0.101 and -0.108 | -0.0857 and -0.0807
C=CCN(C(=O)C1N(c2c(Cl)cccc2CO)C(=O)C2C(C(=O)O)C3C=CC21O3)C(C)(C)C (stereo not given) | -0.875 and 0.96 | 0.766 and -0.202 | 0.613 and 1.78 | 0.64 and 1.54 | -0.224 and -0.394 | -0.536 and 0.627 | -1.27 (inactive) and 1.46 (inactive) | -0.153 and 0.828 | 0.0478 and 1.11 | -0.289 (inactive) and 0.361 (inactive) | 0.0972 and 0.393 | 0.134 (inactive) and -0.493 (inactive) | -0.0453 (inactive) and 1.02 (inactive) | -0.395 (inactive) and -0.725 (inactive) | -0.497 (inactive) and 0.053 (inactive) | 0.42 (inactive) and -1.92 (inactive) | 0.0114 (inactive) and 1.34 (inactive) | -0.228 (inactive) and 1.65 (inactive) | -0.338 and 0.957 | -0.217 and -0.113
C#CCN1C(/C=C/c2ccccc2)C(=O)OC[C@H]1c1ccccc1 (stereo not given in full) | -0.002 and -0.112 | 1.74 and 0.227 | -0.0288 and -0.167 | -0.0906 and -0.0281 | -0.712 and -1.8 | 1.04 and 0.221 | 1.37 (inactive) and 0.0383 (inactive) | -0.749 and 0.481 | -0.328 and -1.12 | -0.925 (inactive) and 1.15 (inactive) | 0.0256 and 1.82 | -5.79 (inactive) and -4.84 (inactive) | 0.911 (inactive) and 0.42 (inactive) | -3.42 (inactive) and -0.43 (inactive) | -0.73 (inactive) | -2.77 (inactive) and -0.151 (inactive) | 2.04 (inactive) and 0.715 (inactive) | 0.639 (inactive) and -0.294 (inactive) | 0.681 and 1.36 | 0.0727 and -0.0871
C=CCN(C(=O)C1N(CCOCCO)C(=O)C2C(C(=O)O)C3C=CC21O3)c1ccc(OC)cc1 (stereo not given) | -0.0891 and 0.163 | -0.24 and 0.366 | 0.136 and 0.857 | 0.963 and -0.688 | -0.25 and 0.0863 | 0.191 and -1.15 | 0.124 (inactive) and 1.32 (inactive) | -0.0484 and 0.126 | 1.01 and 0.642 | -0.237 (inactive) and 0.168 (inactive) | 0.0057 and 0.18 | -0.174 (inactive) and -0.731 (inactive) | 0.267 (inactive) and -0.0413 (inactive) | -0.511 (inactive) and -4.53 (inactive) | -0.276 (inactive) and -0.0963 (inactive) | -0.478 (inactive) and -0.298 (inactive) | 0.556 (inactive) and 1.24 (inactive) | 0.2 (inactive) and 0.638 (inactive) | -0.0424 and 0.0858 | 0.0637 and 0.0264
COC(=O)C1=C(C)N(Cc2ccccc2)C2=C3C(=O)N(c4ccccc4)C(=O)[C@@H]3[C@@](O)(C(=O)OC)C(=O)N2[C@@H]1c1ccccc1 | 1.52 and 2.18 | 0.0671 and 1.01 | 0.286 and -0.126 | -0.532 and 0.354 | 0.585 and 1.26 | 0.889 and 1.68 | 0.143 (inactive) and 1.26 (inactive) | -0.87 and -0.111 | 0.702 and 0.136 | 0.497 (inactive) and 0.767 (inactive) | 0.941 and 0.879 | -1.31 (inactive) and -2.61 (inactive) | 0.463 (inactive) and 1.02 (inactive) | -0.0764 (inactive) and -0.563 (inactive) | -0.847 (inactive) | -0.305 (inactive) and -1.62 (inactive) | 0.284 (inactive) and 1.07 (inactive) | -0.23 (inactive) and 1.2 (inactive) | 0.698 and 0.334 | 0.122 and 0.0178
C=CCN(CCCC)C(=O)C1N(c2c(Cl)cccc2CO)C(=O)C2C(C(=O)O)C3C=CC21O3 (stereo not given) | -0.313 and -0.498 | 1.21 and 1.63 | -1.25 and -0.852 | 0.96 and 0.468 | -0.497 and -0.251 | -1.04 and -0.518 | -0.291 (inactive) and 0.159 (inactive) | 0.0487 and -0.0566 | 0.488 and 0.599 | -0.822 (inactive) and -0.0069 (inactive) | -0.757 and -0.248 | 0.187 (inactive) and -0.602 (inactive) | -1.9 (inactive) and -0.645 (inactive) | 0.82 (inactive) and -0.536 (inactive) | -0.261 (inactive) and 0.497 (inactive) | 0.561 (inactive) and 0.143 (inactive) | -0.964 (inactive) and 0.22 (inactive) | -0.881 (inactive) and -0.0006 (inactive) | -0.813 and -0.285 | -0.0599 and 0.425
